# Screens (PubChem)
# HT1080 IDH1KD tx: qHTS for induction of synthetic lethality in tumor cells producing 2HG: qHTS for the HT-1080-IDH1KD cell line. hit rate 2% among 360,000. AID 686971, 2013. HT-1080 IDH1 knockdown viability, ATP luminescence, 48 h. Potency, µM (highest dose often 46.1 µM), for inactives: top-dose activity, negative = toxicity, usual class: cytotoxic;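 note: potency is the fitted concentration of half-maximal effect; 0% = DMSO wells and -100% = cell-free medium wells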
#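 % activity derives from luminescence (CellTiter-Glo), normalised to DMSO and no-cell wells. HT-1080-IDH1KD cells, 750/well, had 48 h compound exposure at 37 °C.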
# IL1B secr inh: qHTS for Inhibitors of Inflammasome Signaling: IL-1-beta AlphaLISA Primary Screen; THP-1 LPS/ATP IL-1B secretion, AlphaLISA, 16 h; hits give low values; activity change, % at 57.5 µM; hit rate 4.7% among 360,000; AID 743279, 2014; in the data active = activity change below about -50%; inconclusive = mostly about -30% to -49%
#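 THP-1 cells pretreated 1 hr with compounds (up to 57.5 uM final), then stimulated with LPS (250 ng/mL final) plus ATP (1.25 mM final); secreted IL-1B measured by AlphaLISA after 16 hr, decreased signal indicating inhibition.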
# HT1080NT lethal: qHTS for induction of synthetic lethality in tumor cells producing 2HG: qHTS for the HT-1080-NT fibrosarcoma cell line; HT-1080-NT fibrosarcoma viability, CellTiter-Glo ATP luminescence, 48 h; Potency, µM (highest dose often 46.1 µM), for the others: at the top dose activity, negative = less viability, most hits filed as cytotoxic; hit rate 1.6% among 360,000; AID 686970, 2013;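 note: NT is the 2HG producing partner of a matched IDH1 knockdown line; potency is the fitted concentration of half-maximal effect; 0% = DMSO-treated cells and -100% = media-only wells without cells; nearly all actives have a fitted effect of over 55% in size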
#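 Viability of the 2HG-overproducing fibrosarcoma line after 48 hours of compound exposure at 37 degrees C was determined by luminescence with CellTiter-Glo, and concentration-effect curves were then fitted and categorized.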
# ELG1 repair inh: qHTS screen for small molecules that inhibit ELG1-dependent DNA repair in human embryonic kidney (HEK293T) cells expressing luciferase-tagged ELG1. HEK293T ELG1-luciferase reporter, luminescence, 16 h; DNA damage induced by 5-fluorouridine. Potency, µM (doses to about 46.1 µM), inactives show at the top dose activity change, negative = inhibition, usual class: inhibitors. hit rate 2.3% among 330,000; note: potency is the fitted concentration of half-maximal effect; nearly all actives have a fitted effect of over 55% in size
#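 Step one: seed 2,000 cells per well. Step two: pin-transfer compound or DMSO alongside 5-fluorouridine. Step three: incubate 16 hr, 37 °C, 5% CO2. Step four: add ONE-Glo, wait 30 min, read luminescence.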
# TDP1 cell CPT: qHTS for Inhibitors of human tyrosyl-DNA phosphodiesterase 1 (TDP1): qHTS in cells in presence of CPT; chicken DT40 Tdp1-/-;hTDP1 cells + 20 nM CPT, ATP luminescence, 48 h; Potency, µM (series often up to 46.2 µM), for inactives: at the top dose activity change, negative = growth inhibition, usual class: inhibitors; hit rate 12% among 420,000; AID 686979, 2013; note: potency is the fitted concentration of half-maximal effect; nearly all actives have a fitted effect of over 55% in size
#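 Chicken DT40 Tdp1-/- cells complemented with human TDP1, 400 cells/well, exposed to compounds plus 20 nM camptothecin for at least 48 h at 37 C; viability read as ATP content by CellTiter-Glo luminescence.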
# DT40 TDP1 no CPT: qHTS for Inhibitors of human tyrosyl-DNA phosphodiesterase 1 (TDP1): qHTS in cells in absence of CPT; DT40 Tdp1-/- hTDP1 cells, no CPT, ATP luminescence, 48 h; Potency, µM (top dose mostly 46.2 µM), for inactives: at the highest dose activity change, negative = growth inhibition, most hits filed as inhibitors; hit rate 15% among 420,000; AID 686978, 2013; note: potency is the fitted concentration of half-maximal effect; nearly all actives have a fitted effect of over 55% in size
#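 Camptothecin absent (DMSO only). Human TDP1-complemented DT40 knockout cells, 400 cells/well, 37 °C for minimum 48 hr; ATP measured via CellTiter-Glo, 30 min dark incubation, luminescence.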
# Numbers without * were called inactive; ? = inconclusive; . = no result given; [ ] = remark or other dose. A selection: hits, their analogues and other compounds. The true share with any hit is near 19%. Unless noted, calls come from the whole dose curve; as a rule, active = well fitted curve in the direction sought with a large enough effect; inconclusive = small, poorly fitted or top-dose-only effect, or another doubt; inactive = no such curve, though single readings can be large; an effect the other way counts as inactive or inconclusive. Unless noted, % is set by controls: 0 for no effect and ±100 for the full control effect.
SMILES,HT1080 IDH1KD tx,IL1B secr inh,HT1080NT lethal,ELG1 repair inh,TDP1 cell CPT,DT40 TDP1 no CPT
O=C(CCCn1c(=S)[nH]c2ccsc2c1=O)Nc1ccc2c(c1)OCCO2,0%,8,1%,?,8%,-4%
C[C@H](CO)N1C[C@H](C)[C@H](CN(C)S(=O)(=O)c2cccc(F)c2)Oc2ncc(-c3cccc(C(=O)N(C)C)c3)cc2C1=O,4%,-8,-3%,.,17%,-3%
CC(=O)NC(C)(c1ccccc1)c1nc(-c2ccc(N(C)C)cc2)cs1 (stereo not drawn),?,-3,5%,.,16µM*,23µM*
C=CC1=CCN(S(=O)(=O)C(C)(C)C)[C@H]1CCO,11%,16,13%,.,-19%,-8%
O=C(NCCc1ccccc1)c1ccc(Cn2c(SCc3cccc(F)c3)nc3cccnc32)cc1,.,.,.,.,7.3µM*,15µM*
Cc1nc(-c2ccccc2)sc1-c1nc(-c2ccncc2)ncc1S(=O)(=O)c1ccccc1,6%,-54*,15%,8%,?,?
CC[C@H](CO)Nc1nc(Nc2cccc(Cl)c2)c2ncn(C(C)C)c2n1,?,-99*,?,7.3µM*,9.2µM*,9.2µM*
Cc1ccc(CSc2nnc(CCCCCNC(=O)OC(C)(C)C)o2)cc1,?,?,-14%,?,23µM*,18µM*
COc1ccc(-c2cc(=O)oc3c4c(ccc23)OCN(Cc2cccc(OC)c2)C4)cc1,.,.,.,.,10µM*,16µM*
CCc1ccc(OCc2ccc(C(=O)OC)o2)cc1,-1%,9,4%,?,0%,6%
CC1CN(C(=O)CCC(=O)NCCCN2CCN(Cc3ccccc3)CC2)c2cc(Cl)ccc2O1 (stereo not drawn),-2%,-22,-11%,8%,21µM*,?
Cc1cccc2c(C(=O)O)cc(-c3cccnc3)nc12,-10%,7,-17%,14%,?,?
CC1(C2CC2)NC(=O)N(CC(=O)Nc2ccc(SC(F)F)cc2)C1=O (stereo not drawn),-11%,-11,-13%,14%,-22%,?
COc1ccc(CNCc2ccc(F)cc2)c(OC)c1,1%,-26,1%,4%,-2%,?
C=CCN1C(=O)C(Cc2ccc(F)cc2)S/C1=N/N=C/c1cccs1 (stereo not drawn),-2%[9.24 µM],-14,2%,-22%,-35%,29µM*
COc1cc(C(=O)NC(C)CCc2ccccc2)cc(OC)c1OC (stereo not drawn),-5%,3,-2%,-2%,-6%,-5%
C[C@H](N)C(=O)O,.,.,.,.,1%,-4%
COc1ccccc1C1CC(=O)Nc2cc(C)c(C)cc21 (stereo not drawn),6.5µM*,40,?,?,6.5µM*,8.2µM*
CCc1ccc(CNC(=O)c2ccc3c(c2)NC(=O)C(N2CCOCC2)S3)cc1 (stereo not drawn),-29%,-6,?,?,23µM*,-57%
Fc1cccc(CN2CCCCCCC2)c1,?,4,0%,-1%,2%,16%
CCOC(=O)c1cnc2ccc(OCC)cc2c1NCCN1CCOCC1,9%,-25,9%,20%,?,21µM*
CCC(=O)c1ccc(OCC(=O)N2CCN(S(=O)(=O)c3ccc(Cl)s3)CC2)cc1,-8%,8,-5%,-11%,?,?
CC(O)(c1cccc(F)c1)c1nc(-c2cccc(C(F)(F)F)c2)cs1 (stereo not drawn),?,-19,21µM*,.,29µM*,?
